The text below walks through data of PubChem BioAssay (NCATS).

Inconclusive results are not listed. Active and inactive are the calls of the source. Unless noted, calls follow the shape of the dose curve; as a rule, active = well fitted curve in the direction sought with a large enough effect; inconclusive = small, poorly fitted or top-dose-only effect, or another doubt; inactive = no such curve, though single readings can be large; an effect the other way counts as inactive or inconclusive.

For experiment [1], the target named is Luciferin 4-monooxygenase (Photinus pyralis) (UniProt P08659). Put plainly: Biochemical firefly luciferase enzyme assay for NPC (AID 624030). Also: nearly all actives have a fitted effect of over 70% in size. Also: potency is read from the fitted curve at half-maximal effect. An outline of the steps: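 Counter-screen for direct inhibition of the luciferase enzyme by approved-drug library compounds, run at 10 nM enzyme in 50 mM Tris acetate (final). Luminescence was read within 5 min of enzyme-buffer addition and normalized to PTC124 versus DMSO (0%).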

The nature of experiment [2]: S16 Schwann cell viability assay (CellTiter-Glo assay) (AID 624031).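 Also: cellular ATP luminescence as a viability measure; plate controls were DMSO-treated cells for no effect and cell-free wells for full effect; nearly all actives have a fitted effect of over 70% in size.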 An outline of the steps: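 Native S16 rat Schwann cells in DMEM/10% FBS without phenol red were incubated overnight, then exposed to compounds for 24 h at 37 °C/5% CO2. Viability was read as ATP luminescence (CellTiter-Glo), normalized to no-cell wells and DMSO (0%).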
On the technique in general: Cellular ATP, detected with luciferase, serves as a proxy for viable cell number.

Experiment [3] is described as follows: S16 Schwann cell PMP22 intronic element beta-lactamase assay (AID 624044; calls by dose curve; also: nearly all actives have a fitted effect of over 15% in size; also: potency is read from the fitted curve at half-maximal effect;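 as to ratio activity, negative = inhibition: 0% = DMSO and -100% = potassium clavulanate positive control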). To be noted: S16 rat Schwann cells, PMP22 element beta-lactamase FRET, 24 h; ratio activity, negative = inhibition: at 38.3 µM (top of the series). An outline of the steps:
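Beta-lactamase reporter under a PMP22 intronic regulatory element in stable S16 rat Schwann cells; 24 h compound exposure. 460 nm blue signal normalized between DMSO (0%) and potassium clavulanate, with 535 nm FRET tracking viability; curves classed by r2 and response.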

The test system of another experiment is 7G8. The experiment can be described thus: qHTS profiling for inhibitors of Plasmodium falciparum proliferation (AID 504749). Also: nearly all actives have a fitted effect of over 60% in size. Also: potency is read from the fitted curve at half-maximal effect.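 As to activity, negative = inhibition: 0% = DMSO vehicle and full inhibition = artemisinin control.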 The settings on record: P. falciparum in erythrocytes, SYBR Green DNA, 72 h; series mostly up to 28.7 µM. An outline of the steps:
(§1)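 Quantitative HTS: compounds pinned into medium, infected erythrocytes added (0.3% parasitemia, 2.5% hematocrit), 72 h culture at 37 C under 5% CO2. Saponin/Triton lysis with SYBR Green I, overnight RT, then fluorescence read.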
Background: Quantitative high-throughput screening tests each substance at several concentrations.

Another experiment deals with ATS95. The description is as above. The settings on record: P. falciparum in erythrocytes, SYBR Green DNA, 72 h; series mostly up to 28.7 µM. In outline: as §1
In the next experiment the test system is CP215. The description is as above. To be noted: P. falciparum in erythrocytes, SYBR Green DNA, 72 h; series mostly up to 28.7 µM. In outline:
as §1

The next experiment relates to CP247. The experiment is described as above. The settings on record: P. falciparum in erythrocytes, SYBR Green DNA, 72 h; series mostly up to 28.7 µM. An outline of the steps:
as §1

The test system of another experiment is CP266. The description is as above. The settings on record: P. falciparum in erythrocytes, SYBR Green DNA, 72 h; series mostly up to 28.7 µM. An outline of the steps: as §1
Another experiment relates to CP291. The description is as above. The settings on record: P. falciparum in erythrocytes, SYBR Green DNA, 72 h; series mostly up to 28.7 µM. An outline of the steps:
as §1

A further experiment has as its system CP297. Described as above. To be noted: P. falciparum in erythrocytes, SYBR Green DNA, 72 h; series mostly up to 28.7 µM. An outline of the steps: as §1
Another experiment has as its system CP335. The experiment is described as above. To be noted: P. falciparum in erythrocytes, SYBR Green DNA, 72 h; series mostly up to 28.7 µM. An outline of the steps:
as §1

The next experiment relates to DIV17. Described as above. To be noted: P. falciparum in erythrocytes, SYBR Green DNA, 72 h; series mostly up to 28.7 µM. An outline of the steps: as §1
For another experiment, the system named is GB4. Described as above. To be noted: P. falciparum in erythrocytes, SYBR Green DNA, 72 h; series mostly up to 28.7 µM. An outline of the steps:
as §1

Another experiment has as its system P93_24. The description is as above. To be noted: P. falciparum in erythrocytes, SYBR Green DNA, 72 h; series mostly up to 28.7 µM. An outline of the steps: as §1
For the next experiment, the system named is PC15. The experiment is described as above. The settings on record: P. falciparum in erythrocytes, SYBR Green DNA, 72 h; series mostly up to 28.7 µM. In outline:
as §1

The subject of the next experiment is PC26. Described as above. The settings on record: P. falciparum in erythrocytes, SYBR Green DNA, 72 h; series mostly up to 28.7 µM. In outline: as §1
The next experiment concerns PC49. The description is as above. The settings on record: P. falciparum in erythrocytes, SYBR Green DNA, 72 h; series mostly up to 28.7 µM. In outline: as §1
Another experiment has as its system TAB109. The experiment is described as above. The settings on record: P. falciparum in erythrocytes, SYBR Green DNA, 72 h; series mostly up to 28.7 µM. An outline of the steps: as §1
For the next experiment, the system named is TAB165. The experiment is described as above. The settings on record: P. falciparum in erythrocytes, SYBR Green DNA, 72 h; series mostly up to 28.7 µM. In outline: as §1
Another experiment concerns CP260. The experiment is described as above. To be noted: P. falciparum in erythrocytes, SYBR Green DNA, 72 h; series mostly up to 28.7 µM. An outline of the steps: as §1

Luciferin 4-monooxygenase (Photinus pyralis), sequence (P08659 whole entry, looked up): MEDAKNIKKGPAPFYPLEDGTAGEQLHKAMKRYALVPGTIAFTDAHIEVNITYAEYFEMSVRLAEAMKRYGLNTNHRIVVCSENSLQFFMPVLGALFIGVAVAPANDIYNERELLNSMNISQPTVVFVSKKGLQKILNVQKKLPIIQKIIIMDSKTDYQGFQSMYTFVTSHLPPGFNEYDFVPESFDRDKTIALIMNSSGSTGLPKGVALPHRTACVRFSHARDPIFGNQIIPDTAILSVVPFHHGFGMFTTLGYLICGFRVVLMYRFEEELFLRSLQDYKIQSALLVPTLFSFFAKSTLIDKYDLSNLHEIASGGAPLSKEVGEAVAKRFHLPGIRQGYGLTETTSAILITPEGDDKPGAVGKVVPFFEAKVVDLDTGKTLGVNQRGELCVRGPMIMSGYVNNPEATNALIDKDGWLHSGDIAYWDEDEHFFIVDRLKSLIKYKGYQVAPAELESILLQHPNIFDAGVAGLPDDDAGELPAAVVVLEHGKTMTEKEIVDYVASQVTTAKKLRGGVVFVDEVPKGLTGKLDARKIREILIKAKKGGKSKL

In the case of `CCCCC(=O)O[C@]1(C(=O)CO)CCC2C3CCC4=CC(=O)CCC4(C)C3C(O)CC21C` (some centres not stated), the Potency entry (in [1]; in experiment [2]; in the experiment with ATS95; with CP215; in the experiment on CP247; in the experiment with CP266) was “inactive” in each case. For the same compound, the Potency result with CP291, with CP297, in the experiment on CP335, in the experiment on DIV17, in the experiment on GB4 and in the experiment on P93_24 was “inactive” each time. Further, the Potency result in the experiment on PC15, in the experiment with PC26, with PC49, with TAB109 and with TAB165 was “inactive” throughout. Also, in experiment [3], the ratio activity, negative = inhibition was -11.9% (active). Moreover, the Potency in the experiment on 7G8 is 12600 nM (active).
In the case of `CC1(C(=O)O)CCC2(C)CCC3(C)C(=CC(=O)C4C5(C)CCC(O)C(C)(C)C5CCC43C)C2C1` (configuration not stated), the Potency entry (in experiment [1]; in experiment [2]; in experiment [3]; in the experiment on 7G8; with ATS95; in the experiment with CP215) was “inactive” throughout. The Potency entry in the experiment with CP247, with CP260, in the experiment with CP291, in the experiment with CP297, with CP335 and in the experiment with GB4 was “inactive” each time. Besides, the Potency result in the experiment with P93_24, with PC15, in the experiment with PC26, in the experiment on PC49, in the experiment on TAB109 and in the experiment with TAB165 was “inactive” in each case.
As for `C/C(=C(/CCO)SS/C(CCO)=C(\C)N(C=O)Cc1cnc(C)nc1N)N(C=O)Cc1cnc(C)nc1N`, the Potency result (in experiment [1]; in [2]; in [3]; in the experiment on 7G8; in the experiment on ATS95; with CP215) was “inactive” in each case. Besides, the Potency entry in the experiment on CP266, with CP291, in the experiment with CP297, in the experiment with CP335, in the experiment on DIV17 and in the experiment on GB4 was “inactive” in each case. Also, the Potency result in the experiment with P93_24, with PC15, in the experiment on PC26, in the experiment on PC49 and in the experiment with TAB165 was “inactive” in each case.
On to `OCC1OC(O)C(O)C(O)C1O` (configuration not stated), for which the Potency result (in experiment [2]; in experiment [3]; in the experiment with 7G8; with ATS95; with CP215; with CP247) was “inactive” in each case. For the same compound, the Potency result in the experiment with CP260, in the experiment with CP266, in the experiment on CP335, in the experiment on P93_24, in the experiment on PC15 and in the experiment with PC49 was “inactive” in each case. In addition, the Potency entry in the experiment with TAB109 and with TAB165 was “inactive” in each case.
For `O=C(O)Cc1sc(-c2ccc(Cl)cc2)nc1-c1ccccc1`, the Potency in experiment [1] is 25600 nM (active). In addition, the Potency entry (in experiment [2]; in experiment [3]; in the experiment with 7G8; in the experiment on ATS95; in the experiment on CP247; in the experiment on CP260) was “inactive” in each case. In addition, the Potency entry with CP266, in the experiment with CP291, with CP297, with CP335, in the experiment on DIV17 and with GB4 was “inactive” each time. Besides, the Potency result with P93_24, in the experiment on PC15, with PC26, in the experiment with PC49, in the experiment with TAB109 and with TAB165 was “inactive” throughout.
For the compound `CCC(C(=O)C(C)C(O)C(C)CCc1ccc(C)c(O)c1C(=O)O)C1OC(CC)(C2CC[C@@](O)(CC)C(C)O2)CC1C` (some centres not stated), the Potency entry in experiment [1] and in experiment [2] was “inactive” throughout. The Potency is 6300 nM (active) in experiment [3]; 501 nM (active) in the experiment with 7G8; 891 nM (active) in the experiment with ATS95; 849 nM (active) with CP215; 794 nM (active) in the experiment on CP247; 631 nM (active) in the experiment on CP260. The Potency with CP266 was 1350 nM (active); in the experiment on CP291 it was 478 nM (active); with CP297, 601 nM (active); with CP335, 426 nM (active); in the experiment on DIV17, 849 nM (active); in the experiment with GB4, 757 nM (active). Also, the Potency in the experiment with P93_24 was 794 nM (active); in the experiment with PC15 it was 1410 nM (active); with PC26, 849 nM (active); in the experiment on PC49, 2000 nM (active); in the experiment on TAB109 it was 891 nM (active); with TAB165, 355 nM (active).
